High-throughput results (PubChem BioAssay)
In the library only some 2.4% were active in any assay of this set; here they are far more common.
Dyrk1A ADPGlo = blocks rat Dyrk1A kinase activity; 310,000 tested, 0.43% active; AID 504441; Q63470; inhibition, % at 12.5 µM; ADP-Glo luminescence, NFATc1 peptide;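 also: plate controls were vehicle with enzyme for no effect and no enzyme for full effect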
Wnt bcat act = activates Wnt/beta-catenin signaling in a reporter cell assay. activator, plate reader. activation, % at 9.35 µM. 300,000 tested, 1.2% active. AID 743398; in the data active = activation above about 30%, passing the limit was not always enough;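 also: 0% = neutral control wells and 100% = positive control wells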
MITF TRPM1 HTS = increases MITF-driven TRPM1 promoter luciferase signal | SK-MEL-5 TRPM1-promoter luciferase, 24 h; % of positive control, neutral wells = 0 | activation, % at 12.5 µM | 300,000 tested, 0.75% active | AID 588334;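 active = mean activation of at least 80% with every replicate also reaching 80%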;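 also: 0% = neutral control wells and 100% = parthenolide positive control wells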
miR122 inh = blocks miR-122 activity in Huh7 sensor cells; Huh7 miR-122 Renilla luciferase sensor, 48 h; neutral wells = 0, positive control = 100; activation (reporter increase), % at 12.5 µM; 340,000 tested, 0.3% active;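 active = mean replicate activation score at least 90 and every replicate individually at or above 90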;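 also: higher luciferase means less miR-122 activity so hits act as miR-122 inhibitors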
INS-1E GSIS act = primary screen for activators of insulin secretion dependent on glucose, INS-1E cells, GLuc reporter luminescence | INS-1E GLuc reporter insulin secretion, 2-3 h | activation, % at 16.6 µM | 370,000 tested, 0.61% active;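 active = lowest replicate activation of at least 40%, so every replicate reaches that level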;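 also: 0% = median of neutral control wells and 100% = median of IBMX positive control wells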
NSD2 HMT inh = blocks human histone methyltransferase NSD2 | NSD2 peptide methylation, AlphaScreen, 120 min | 310,000 tested, 0.54% active | AID 743445 | inhibition, % at 12.5 µM | O96028
The depositor's hits bear a star; ? = inconclusive; / = no result shown; [ ] = remark or other dose. Rule as the data show it, unless noted: active = inhibition above about 50%; inactive = the rest.

SMILES | Dyrk1A ADPGlo | Wnt bcat act | MITF TRPM1 HTS | miR122 inh | INS-1E GSIS act | NSD2 HMT inh
C[C@@H]1CCCCO[C@@H](CN(C)C(=O)NC2CCCCC2)[C@H](C)CN([C@@H](C)CO)C(=O)c2cc(NC(=O)Nc3ccc(C(F)(F)F)cc3)ccc2O1 | / | / | / | -15[16.7 µM] | 5 | /
Cc1ccccc1-c1nnc(-c2cccc3ccccc23)o1 | / | 55* | 27 | -6 | 1 | -1
Cc1ccc(NCC(=O)c2ccc(C)cc2)cc1 | -5 | 15 | 84* | 6 | -24 | 4
O=C(Nc1ccc2ccccc2n1)c1ccccc1Br | 7 | 35* | 26 | 9 | / | -1
O=C(O)CC1=C(O)C(=O)N(c2ccccc2)C1c1ccc(Cl)cc1 (stereo not drawn) | -3 | -1 | -7 | 1 | 16 | 4
CCOC(=O)c1c(C)oc2c1c1c(c3ccccc32)OCN(CCCC(=O)O)C1 | -9 | 48* | 66 | 3 | -17 | /
C[C@@H]1CCCCO[C@@H](CN(C)S(=O)(=O)c2ccc(Cl)cc2)[C@@H](C)CN([C@@H](C)CO)C(=O)c2cc(NC(=O)Nc3ccc4c(c3)OCO4)ccc2O1 | / | / | / | -2[16.7 µM] | 30 | /
COc1ccc(NC(=O)CSc2nc(C)cc(C)n2)c([N+](=O)[O-])c1 | -4 | / | 13 | / | -2 | 17
COc1ccc(N(Cc2ccccc2)S(=O)(=O)c2cccc(C(=O)NC3=NCCS3)c2)cc1 | 9 | 0 | 1 | 119* | / | 0
Cc1cc(NC(=O)COC(=O)CCS(=O)(=O)c2cc(Cl)ccc2Cl)no1 | 1 | -1 | 0 | 9 | 41* | -3
Cc1cc(NC(=O)CSc2nc3c(sc4ccccc43)c(=O)n2CCCN2CCOCC2)n[nH]1 | 2 | -13 | / | 178* | 19 | -3
CCc1ccc(C2=NN(S(C)(=O)=O)C(c3cccs3)C2)cc1 (stereo not drawn) | -1 | 44* | / | 15 | / | 0
COc1ccc(-c2ccc3c(c2)O[C@H](CN(C)C(C)=O)[C@@H](C)CN([C@H](C)CO)S3(=O)=O)cc1 | / | / | / | 17[16.7 µM] | 4 | /
Cn1c(/C(C#N)=C(\O)c2ccc(Cl)s2)nc2ccccc21 | -4 | 30* | 18 | 12 | 6 | -2
C/C(=N/NC(=O)c1ccc2c(c1)OCO2)c1cccc([N+](=O)[O-])c1 | 1 | -2 | 126* | / | 12 | -2
CN1C(=O)c2cc(NC(=O)C3CCCC3)ccc2OC[C@H]2O[C@H](CC(=O)O)CC[C@H]21 | / | / | / | 15[16.7 µM] | 1 | /
COc1cc(C(=O)Nc2nnc(SCC(=O)NCC3CCCO3)s2)cc(OC)c1OC (stereo not drawn) | -14 | 3 | -12 | / | 15 | -2
C[C@@H]1CN([C@H](C)CO)C(=O)Cc2cc(NC(=O)c3ccncc3)ccc2O[C@H]1CN(C)C(=O)Nc1cccc2ccccc12 | / | / | / | 4[16.7 µM] | 13 | /
Brc1ccc(/C=N/Nc2ccccn2)cc1 | -6 | 16 | 50 | -3 | 3 | 1
CC(NC(=O)c1sc2ccccc2c1Cl)C1CCCO1 (stereo not drawn) | / | 28 | 126* | / | 16 | -2
Cc1ccccc1-c1ccc([C@@H]2[C@H](CO)N3CCCCN(C(=O)CN4CCOCC4)C[C@@H]23)cc1 | / | / | / | 6[16.7 µM] | -8 | /
O=C(CN1C(=O)CCC1=O)Nc1nc(-c2nc3ccccc3s2)cs1 | 22 | 10 | 92* | -4 | / | /
CN1CCc2c(sc(/N=C/c3c[nH]c4ccccc34)c2C#N)C1 | / | 39* | / | -8 | 1 | 6
COc1ccc2c3c(cccc13)OC2=O | -4 | -1 | 8 | / | -1 | 2
COc1cccc(C(=O)Nc2cccc(-c3ccc(N4CCOCC4)nn3)c2)c1 | 11 | 22 | 137* | -7 | -7 | -1
SMILES | Dyrk1A ADPGlo | Wnt bcat act | MITF TRPM1 HTS | miR122 inh | INS-1E GSIS act | NSD2 HMT inh
COc1ccc(CNc2nc3ccccc3n2C)c(OC)c1 | / | 10 | 40 | / | 6 | -4
C[C@H](C(=O)N(C)C[C@@H]1OCc2ccccc2-c2c(n(C)c3ccccc23)C(=O)N([C@H](C)CO)C[C@@H]1C)c1ccccc1 | / | / | / | / | 2 | /
O=c1[nH]c(COc2ccccc2)nc2ccccc12 | 1 | 24 | ? | 1 | -9 | -2
CN1C(=O)c2cc(NC(=O)c3cncs3)ccc2OC[C@H]2O[C@@H](CC(=O)NCC3CC3)CC[C@@H]21 | / | / | / | / | 9 | /
O=C(Nc1ccc(-c2nc3ccccc3o2)cc1)C1CCCO1 (stereo not drawn) | 4 | / | 36 | -18 | / | 1
C[C@H](CO)N1C[C@H](C)[C@@H](CN(C)Cc2ccc(C(=O)Nc3ccccc3N)cc2)Oc2c(NC(=O)Nc3ccccc3)cccc2C1=O | / | / | / | 97*[16.7 µM] | 4 | /
Nc1cc(SCc2ccc([N+](=O)[O-])cc2)ncn1 | -3 | 37* | 21 | / | -8 | -1
C=CCN1C(=O)c2cccc3c(N4CCCCC4)ccc(c23)C1=O | -6 | -3 | 45 | / | -13 | -9
C[C@@H]1CN([C@H](C)CO)C(=O)c2cc(NC(=O)Cn3cnnn3)ccc2O[C@H]1CN(C)C(=O)Nc1ccc(F)cc1 | / | / | / | 0[16.7 µM] | 1 | /
O=C(O)c1ccc(-n2nnnc2SCc2cccc(Br)c2)cc1 | 0 | -2 | 11 | 3 | 63* | 34
C[C@@H]1CN([C@@H](C)CO)C(=O)c2cc(NC(=O)c3ccncc3)ccc2O[C@H]1CN(C)C | / | / | / | 3[16.7 µM] | 17 | /
C[C@H](CO)N1C[C@H](C)[C@H](CN(C)C(=O)C2CCC2)Oc2ncc(Br)cc2C1=O | / | / | / | 26[16.7 µM] | 19 | /
CCCCN1C(=O)C(=O)N(c2ccccc2)C1=S | 5 | 1 | 122* | / | 5 | 0
Cc1ccccc1-c1n[nH]c(=S)n1/N=C/c1c(C)nn(-c2ccccc2)c1C | 1 | / | 21 | -3 | 91* | 3
Cc1ccc(NC(=S)NC(=O)c2cccs2)cc1F | / | 3 | 93* | 22 | 9 | 0
CCc1ccc(NC(=S)NC(=O)CC(C)C)cc1 | -2 | 61* | 51 | / | -4 | -2
COc1ccc(CN(C)C[C@@H]2OCCCC[C@H](C)Oc3ccc(NC(=O)Nc4cccc5ccccc45)cc3C(=O)N([C@@H](C)CO)C[C@@H]2C)cc1 | / | / | / | -1[16.7 µM] | -16 | /
CCOc1cccc2cc(C(=O)Nc3cc(C)on3)c(=O)oc12 | 1 | / | 27 | -1 | 45* | 2
Cc1ccc(-c2ccc3c(c2)O[C@H](CN(C)Cc2cccnc2)[C@H](C)CN([C@@H](C)CO)S3(=O)=O)cc1 | / | / | / | -17[16.7 µM] | -16 | /
C[C@@H]1CN([C@@H](C)CO)C(=O)Cc2cc(NS(=O)(=O)c3ccccc3)ccc2O[C@H]1CN(C)Cc1ccc2c(c1)OCO2 | / | / | / | -11[16.7 µM] | -19 | /
CCOc1ccc(CCNC(=O)CCC(=O)c2cccs2)cc1OCC | 2 | 1 | -12 | / | 95* | -3
CC1=C(/C=C/C(C)=C/C=C/C(C)=C/C(=O)Nc2ccc(O)cc2)C(C)(C)CCC1 | 1 | -3 | 6 | 3 | 153* | 3
CC(C)CNC(=O)c1cc(-c2ccc3c(c2)OCO3)on1 | 1 | 35* | / | 8 | -3 | 0
COc1ccccc1NC(=O)N1CC(=O)N2[C@H](C1)[C@H](c1ccc(C#CC(C)C)cc1)[C@@H]2CO | / | / | / | / | -22 | /
